# Hit rate of the full screen: of about 2,400 compounds, about 360 (15%) were called active.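 Rule for the calls: active = viability falls under 70% at one or more tested concentrations, taken as toxicity; inactive = viability stays over 70% at every dose.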 Only a sample is shown. Measured potencies and affinities stand elsewhere.
# Test: viability loss in HeLa cells – cytotoxicity control for MgcRacGAP inhibitor project, dose response (AID 624300)
# Conditions: CellTiter-Glo luminescence, 24 h; series mostly up to 100 µM
row,Compound,outcome
1,O=C(CCN1CCN(C(c2ccccc2)c2ccccc2)CC1)N/N=C/c1ccc(O)cc1,inactive
2,CCCOC(=O)c1ccc(O)c(OC)c1,inactive
3,O=C(C1CCN(Cc2cc(Cl)ccc2O)CC1)N1CCN(Cc2ccccc2)CC1,inactive
4,COc1ccc(NC(C)c2cc(Cl)ccc2O)cc1 (centres undefined),inactive
5,COc1ccc(/C=C2\C(=O)NC(=O)c3ccccc32)cc1OC,inactive
6,COc1cccc(CNc2ccc(N3CCC(C)CC3)cc2)c1OC,inactive
7,COc1cc(/C=N/NC(=O)/C(=C\c2ccc3c(c2)OCO3)NC(=O)c2ccccc2)ccc1O,inactive
8,COc1ccc(C(=O)N/N=C/c2ccc(N3CCOCC3)s2)cc1OC,inactive
9,COc1cc(/C=N/NC(=O)C(=O)NCC2CCCO2)ccc1O (centres undefined),inactive
10,Cc1cc(C)c(S(=O)(=O)Nc2ccc(O)cc2)c(C)c1,inactive
11,O=C(Nc1ccccn1)c1ccc2ccccc2c1O,inactive
12,COc1ccc(NC(=S)Nc2cccc3ccccc23)cc1OC,inactive
13,O=C(Nc1ccc(O)cc1)c1ccc(C(=O)c2ccccc2)o1,inactive
14,COc1ccc(CCNc2nc(=S)[nH]c3cc(OC)c(OC)cc23)cc1OC,inactive
15,CCCCNc1nc(=S)[nH]c2cc(OC)c(OC)cc12,inactive
16,CC(=O)CC(=O)Nc1ccc(Nc2ccccc2)cc1,inactive
17,COCCCn1c(=S)[nH]c2sc3c(c2c1=O)CCCC3,inactive
18,CCOc1ccc(OCCOCCN2CCCC2)cc1,inactive
19,Cc1cc(OCCCCCN2CCCC2)ccc1Cl,inactive
20,CN(C)CCCn1c(SCc2ccc(Cl)cc2)nnc1-c1ccncc1,inactive

row,Compound,outcome
1,N#CCCN1CCN(CCC#N)c2ccccc21,inactive
2,C/C(CC(=O)Nc1ccc(N(C)C)cc1)=N\NC(=O)c1ccc(F)cc1,inactive
3,Cn1cccc1/C=C1\SC(=Nc2ccc(O)cc2)NC1=O,inactive
4,Cc1ccccc1CN1CCN(C(=O)c2cccc3ccccc23)CC1,inactive
5,O=C(c1ccccc1F)N1CCN(Cc2ccc3c(c2)OCO3)CC1,inactive
6,Cc1[nH]c2ccccc2c1/C=N\NC(=O)CNc1ccc2c(c1)OCO2,inactive
7,COc1ccccc1N=NNc1ccccc1OC,inactive
8,c1ccc(CN2CCN(CCOCCOc3ccc4c(c3)CCC4)CC2)cc1,inactive
9,COCCCNCCCCOc1c(Cl)cc(C)cc1Br,inactive
10,Cc1cc(C)c(C)c(OCCNCc2ccccc2)c1,inactive
11,COCCNCCOCCOc1ccc(Cl)c(C)c1,inactive
12,CC(=O)Nc1ccc(Oc2nc(-c3ccccn3)nc3ccccc23)cc1,inactive
13,Cc1ccc(CCC(=O)Nc2ccc(N(C)C)cc2)o1,inactive
14,Cc1cc(C(=O)NNC(=O)/C=C/c2ccco2)c(C)o1,inactive
15,COc1cc(/C=C/C(=O)OCC(=O)NCC2CCCCC2)ccc1O,inactive
16,COc1ccc(/C=N/Nc2nc(N3CCCC3)nc(N3CCCC3)n2)cc1O,inactive
17,S=C(c1ccccc1)N1CCN(c2ccccc2)CC1,inactive
18,C=CCn1c(SCC(C)=O)nnc1-c1cc(-c2ccccc2)sc1N,inactive
19,CCOC(=O)c1oc2cc(O)cc(C)c2c1C,inactive
20,CCn1c(=S)[nH]c2sc3c(c2c1=O)CCCC3,inactive

row,Compound,outcome
1,COc1ccc(NCc2cccnc2)cc1,inactive
2,CC(=O)Nc1cccc2cc(O)ccc12,inactive
3,Cc1cc(Oc2ccc(-c3ccccc3)cc2)n2ncnc2n1,inactive
4,CC(=O)c1ccc(NC(=S)Nc2ccc3[nH]c(=O)[nH]c3c2)cc1,inactive
5,COc1cc(C=NNC(=O)c2ccccc2-n2cccc2)ccc1O,inactive
6,Cc1c(Cl)cccc1Nc1n[nH]c(=S)s1,inactive
7,Cc1ccc[n+](CC(=O)Nc2ccc(N(C)C)cc2)c1,inactive
8,Cc1ccc2c(C)nc(/N=C(\N)NC(=O)N3c4ccccc4Sc4ccccc43)nc2c1,inactive
9,COc1ccc2nc(/N=C(\N)NC(=O)N3c4ccccc4Sc4ccccc43)nc(C)c2c1,inactive
10,Cc1cc2nc(/N=C(\N)NC(=O)N3c4ccccc4Sc4ccccc43)nc(C)c2cc1C,inactive
11,O=C(NC1CCN(C(=O)N2c3ccccc3Sc3ccccc32)CC1)c1ccccc1F,inactive
12,Cc1ccc2nc(/N=C(\N)NC(=O)N3c4ccccc4Sc4ccccc43)nc(C)c2c1,inactive
13,CCOC(=O)C1=C(C)Nc2ccccc2S1,inactive
14,CC1(C)CC(NC(=O)N2c3ccccc3Sc3ccccc32)CC(C)(C)N1,inactive
15,Cc1nc(/N=C(\N)NC(=O)N2c3ccccc3Sc3ccccc32)nc2ccccc12,inactive
16,CN(CC(=O)NCc1ccccc1)Cc1cccc(F)c1,inactive
17,O=C(CSc1nnc(C2CC2)n1C1CC1)N1CCN(c2ccc(O)cc2)CC1,inactive
18,CC1(C)OC(=O)C(=NNc2ccc(O)cc2)C(=O)O1,inactive
19,Cc1cc(-c2cc(C)c(N)cc2C)c(C)cc1N,inactive

# Reference: PubChem BioAssay AID624300 (Southern Research Specialized Biocontainment Screening …, 2012)
